The campaign covered roughly 96,000 compounds. About 65 (0.07%) were called active. The sample holds actives, similar compounds and a random draw of the others, so the mix is not that of the screen. No stated cut-off is given here; in the data, active means inhibition above about 25%; inactive means the rest.
Assay: unspecified inhibition readout at 50 µM (AID 740)
Conditions: unspecified screen; active compounds read high

Compound	inhibition
COc1ccccc1NC(=O)C1CC(=O)OC1c1ccccc1 (stereo not given)	inactive
O=S(=O)(c1ccccc1)N1C2CCC1CC(O)(c1cccnc1)C2 (stereo not given)	0.08% (inactive)
Cc1noc(C)c1CSc1nc2sc(C)c(C)c2c(=O)n1C1CCCC1	25.2% (active)
Cn1c2ccccc2c(=O)c2c(=O)n(C3CCCCC3)c(-c3cccs3)nc21	47.1% (active)
CC(c1ccco1)N(C(=O)COc1ccccc1[N+](=O)[O-])c1ccccn1 (stereo not given)	0.73% (inactive)
Cc1ccc(CNC(=O)CCS(=O)(=O)c2cccc3nsnc23)cc1	0.45% (inactive)
C=CCn1c(SCc2c(C)noc2C)nc2sc(C)c(C)c2c1=O	11.3% (inactive)
COC(=O)c1nc(-c2ccc(C)cc2)oc1N(C)C	inactive
CC(C)(c1ccccc1)c1ccc(OCCn2cnc3ccccc3c2=O)cc1	inactive
COc1cccc(CNC(=O)CCS(=O)(=O)c2cccc3nsnc23)c1	0.1% (inactive)
O=c1[nH]c2cccnc2n1Cc1ccco1	1.89% (inactive)
Cc1cc(C)n(S(=O)(=O)/C=C/c2ccccc2)n1	40.1% (active)
COc1ccc([C@H]2[C@H](C(=O)C(C)(C)C)N3N=Cc4ccccc4C3[C@]23N=C(c2ccccc2)OC3=O)cc1 (stereo not given in full)	inactive
CCOC(=O)/C=C1\SCC(=O)N1CC(=O)NC12CC3CC(CC(C3)C1)C2	39.9% (active)
Cc1nc(SCC(=O)c2ccccc2)n[nH]1	0.25% (inactive)
COCCNC(=O)C(c1ccccc1C)N(CCOC)C(=O)Cn1nnc2ccccc21 (stereo not given)	1.03% (inactive)
CC(=O)Nc1cccc(C(=O)Nc2ccccc2C(=O)O)c1	0.32% (inactive)
Cc1nc2nc(-c3ccc(Cl)cc3)[nH]n2c(=O)c1Cc1ccccc1	2.76% (inactive)
CC#CCCC(=O)N1C=Cc2ccccc2C1C#N (stereo not given)	inactive
Cc1cc(C)c(C(=O)/C=C/c2ccc(C(C)C)cc2)c(=O)[nH]1	1.62% (inactive)
O=C(c1cc(-c2ccc(Cl)cc2)n(-c2ccc(Cl)cc2)n1)N1CCOCC1	1.77% (inactive)
CCC1CCCCN1C(=O)Nc1ccc(F)cc1 (stereo not given)	0.1% (inactive)
CNS(=O)(=O)c1cccc(C(=O)Nc2cccc(Cl)c2)c1	inactive
CC(C)(C)c1ccc(OCCN2CCCC2)cc1	inactive
Cc1cc(C)n(-c2nc(SCCN(C)C)c3c4c(sc3n2)CCCC4)n1	inactive

Compound	inhibition
CN1c2ccsc2C(O)=C(C(=S)Nc2ccccc2)S1(=O)=O	64.3% (active)
Cc1ccc2c(C)c(C(=O)Nc3cccnc3)oc2c1	90.2% (active)
Cc1cccc(NC(=O)Cc2cccs2)n1	0.37% (inactive)
O=S(=O)(/C=C/c1ccccc1)n1cnc2ccccc21	0.11% (inactive)
O=C(Nc1ccccc1)N1CCn2c1nc1ccccc12	1.31% (inactive)
Cc1c(NC(=O)c2cccc(F)c2)c(=O)n(-c2ccccc2)n1C	inactive
CC(NC(=O)c1ccc(F)cc1)c1ccccc1 (stereo not given)	1.4% (inactive)
CCOC(=O)c1cnn(-c2ccccc2)c1-n1cccc1C(=O)C(=O)Nc1ccccc1C(F)(F)F	74.2% (active)
Cc1nc(C)c(C(=O)C2=C(O)C(=O)N(CCN(C)C)C2c2ccccc2)s1 (stereo not given)	0.19% (inactive)
Cc1nnc(SC(=O)N2c3ccccc3Sc3ccccc32)s1	30% (active)
Cc1c(NC(=O)c2c(F)c(F)c(F)c(F)c2F)c(=O)n(-c2ccccc2)n1C	0.88% (inactive)
COc1c(N2CCN(C(=S)Nc3ccc(F)cc3)C(C)C2)c(F)cc2c(=O)c(C(=O)O)cn(C3CC3)c12 (stereo not given)	0.59% (inactive)
CCCn1ncc(C(=O)O)c1C	0.49% (inactive)
O=C(c1ccco1)N1N=C(c2cccs2)CC1c1ccc(F)cc1 (stereo not given)	6.17% (inactive)
CC(C)c1ccc(C(=O)N(c2ccccn2)C(C)c2ccco2)cc1 (stereo not given)	4.01% (inactive)
COc1cc2[nH]c(=O)n(CCC(=O)NC3CCCC3)c(=O)c2cc1OC	0.82% (inactive)
Nc1nc(-c2ccco2)nn1C(=O)c1ccc(Cl)cc1	0.07% (inactive)
CC(=O)N=C1SC2CS(=O)(=O)CC2N1c1c(Cl)cccc1Cl (stereo not given)	0.54% (inactive)
Cc1cc(NC(=O)CSc2nnc(CNc3ccc(F)cc3)n2C2CCCCC2)no1	26.7% (active)
CC(=O)Nc1ccc(Nc2ncnc3c2cnn3-c2ccccc2)cc1	38.2% (active)
COc1ccc(C2C3=C(N=C4SCC(=O)N42)c2ccccc2CC3)cc1 (stereo not given)	1.1% (inactive)
CCSc1nnc(-c2ccc(Cl)cc2Cl)o1	1.81% (inactive)
CC(=O)Nc1sc(C)c(C)c1C(=O)OC1CCOC1=O (stereo not given)	inactive
Cc1cc(C)n(CC(O)Cn2c(C)c(C)c3ccccc32)n1 (stereo not given)	0.73% (inactive)
CCC(NS(=O)(=O)c1ccc(OC)cc1)C(=O)NCCC1=CCCCC1 (stereo not given)	0.42% (inactive)

From PubChem BioAssay AID740 (SRMLSC, 2007)
